# Assay results taken from the supplement of paper PMC3334620.
# The full ranking holds about 33,000 sequences; the median of “E-score (-0.5 to 0.5)” is about -0.053, and the highest 2% start at about 0.37. Only a selection was taken, and the highest values are over-represented in it overall.
# Target: Hap1 (UniProt P0CE41)
# Test: PBM E-score (8-mer binding enrichment) (E-score (-0.5 to 0.5)); higher = stronger / more preferred TF binding
# Conditions: protein concentration: 200 nM; construct: GST-DNA-binding domain
# Procedure, shortened: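 PURExpress in vitro transcription/translation supplied GST-tagged yeast transcription factors, either full-length or DNA-binding domain. Applied at about 100-200 nM to universal all-10-mer Agilent arrays double-stranded by primer extension, the bound protein was detected with fluorescent anti-GST. E-scores, modified Wilcoxon-Mann-Whitney statistics, were given by the Universal PBM Analysis Suite to ungapped eight-base words pooled with their reverse complements after masliner normalisation.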
# UniProt P0CE41, sequence (P0CE41 whole entry): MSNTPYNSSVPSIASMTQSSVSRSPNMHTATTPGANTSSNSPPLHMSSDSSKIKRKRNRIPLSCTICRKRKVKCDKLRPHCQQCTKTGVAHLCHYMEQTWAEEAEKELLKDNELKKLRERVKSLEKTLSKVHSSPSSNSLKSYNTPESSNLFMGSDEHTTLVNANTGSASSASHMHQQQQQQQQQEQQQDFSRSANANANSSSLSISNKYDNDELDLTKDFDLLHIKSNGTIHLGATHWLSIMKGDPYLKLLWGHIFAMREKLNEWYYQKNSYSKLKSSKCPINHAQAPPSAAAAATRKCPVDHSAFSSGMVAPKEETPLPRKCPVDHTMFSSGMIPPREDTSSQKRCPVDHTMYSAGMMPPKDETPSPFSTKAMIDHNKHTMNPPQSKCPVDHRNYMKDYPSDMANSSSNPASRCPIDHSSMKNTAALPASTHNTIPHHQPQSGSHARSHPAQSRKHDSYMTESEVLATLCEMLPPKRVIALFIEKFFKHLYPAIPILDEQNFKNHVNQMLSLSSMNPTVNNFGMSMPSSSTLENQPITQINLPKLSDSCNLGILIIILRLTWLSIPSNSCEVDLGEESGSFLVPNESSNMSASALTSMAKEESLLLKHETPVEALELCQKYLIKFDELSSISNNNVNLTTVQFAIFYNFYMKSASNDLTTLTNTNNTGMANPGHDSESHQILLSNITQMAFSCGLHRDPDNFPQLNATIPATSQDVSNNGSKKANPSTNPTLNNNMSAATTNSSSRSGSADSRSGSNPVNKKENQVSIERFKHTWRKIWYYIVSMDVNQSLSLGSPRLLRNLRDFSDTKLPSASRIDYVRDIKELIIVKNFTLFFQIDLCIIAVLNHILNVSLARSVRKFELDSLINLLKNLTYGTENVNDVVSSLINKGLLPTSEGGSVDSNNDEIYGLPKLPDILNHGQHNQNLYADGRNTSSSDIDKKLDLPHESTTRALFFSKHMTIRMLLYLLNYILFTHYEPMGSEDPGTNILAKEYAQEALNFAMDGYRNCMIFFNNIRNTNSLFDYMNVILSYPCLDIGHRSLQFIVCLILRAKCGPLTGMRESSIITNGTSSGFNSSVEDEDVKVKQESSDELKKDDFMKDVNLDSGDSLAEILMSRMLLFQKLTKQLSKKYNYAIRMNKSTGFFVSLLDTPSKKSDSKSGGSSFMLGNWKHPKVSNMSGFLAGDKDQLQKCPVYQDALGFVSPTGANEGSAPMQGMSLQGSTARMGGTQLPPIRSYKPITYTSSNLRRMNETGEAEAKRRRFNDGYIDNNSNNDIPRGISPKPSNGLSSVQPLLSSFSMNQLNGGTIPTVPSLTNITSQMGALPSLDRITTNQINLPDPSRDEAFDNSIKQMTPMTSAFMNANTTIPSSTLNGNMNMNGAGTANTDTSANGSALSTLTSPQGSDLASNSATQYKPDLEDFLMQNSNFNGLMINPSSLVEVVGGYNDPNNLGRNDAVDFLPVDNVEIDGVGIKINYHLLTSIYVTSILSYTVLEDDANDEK
row,Sequence,PBM E-score
1,AATCGGCT,0.314
2,CCGGTACG,0.342
3,ATCCGACG,0.333
4,AGGGCCCG,0.106
5,CTCAGTTC,-0.241
6,GTGCCGGA,0.406
7,CTCCTAAC,-0.191
8,CGGAGTAC,0.254
9,CCGGACTA,0.404
10,GTCCTAGA,-0.246
11,GGCCGAGA,0.401
12,ACCCCCGG,0.368
13,CGGCCCGA,0.398
14,AGCCAGGC,-0.141
15,CCACCGGG,0.34
16,ATTCGGAC,0.382
17,TAATTAGA,0.0224
18,CCCGGCCC,0.341
19,GTCGCGAC,0.244
20,CCGGTAAA,0.456
21,ATACCGTC,0.0985
22,AATCCGCG,0.244
23,CAAACGGA,0.324
24,CCGCGGAG,0.352
25,GGACGGAC,0.358

row,Sequence,PBM E-score
1,ACCTGCTG,-0.058
2,AGCACTAT,-0.257
3,ATGACCGG,0.276
4,ACGATCGG,0.258
5,GCCCGAAC,0.298
6,ACATCGGA,0.265
7,TAAGCCGA,0.382
8,AATCCGCT,0.243
9,TCACCGCA,0.0366
10,GGCCAGCA,-0.0771
11,TAAAAGGA,-0.0643
12,CTCCGGAG,0.467
13,GCCAGGAA,-0.262
14,GACTCGGA,0.405
15,ATGATCCC,0.0807
16,ACGGACAG,0.113
17,GGAAAACA,0.139
18,AATCCCGA,0.409
19,CGCTTTGA,0.0268
20,ACGGACAT,0.421
21,TCCGGCAA,0.326
22,CAACGGGC,0.153
23,GACACAGA,0.0169
24,AATAGTAT,0.103
25,CCGAGAGC,0.396

row,Sequence,PBM E-score
1,TGCCGGAA,0.365
2,AGGCTATA,-0.157
3,ATCCGACA,0.305
4,ACTTCCGC,0.249
5,CACAGTCA,-0.284
6,CGGCTCTC,0.0925
7,GCGGGAAC,0.212
8,ATCGGCAC,0.315
9,ACTTCTAG,-0.146
10,GGGGGATA,0.134
11,GATCCGAC,0.273
12,CAATCCGG,0.375
13,GACTGTAC,-0.171
14,GCCGATCC,0.258
15,AAATCCCA,-0.0185
16,CGCTAGCG,0.0545
17,CCCCTGTA,-0.154
18,ACGAGCTA,-0.108
19,CGCCGAGA,0.37
20,TACCGGTA,0.441
21,TACTCGGA,0.312
22,AGGTGCTA,-0.132
23,CTATCGCC,0.102
24,GACCGGAA,0.361
25,AGGGCTAA,-0.2

row,Sequence,PBM E-score
1,AAGCCCGC,0.337
2,ATAGCCAG,-0.293
3,ACCTCGTA,-0.0139
4,GTCGCCGA,0.246
5,ATGTCCCG,0.234
6,GCGTCACC,-0.0889
7,AATCCGTA,0.219
8,ATACGTCA,0.0245
9,CTTGCCGA,0.0417
10,CGATATAA,0.308
11,GAATCCGA,0.307
12,CCGATTCG,0.347
13,AGCCGGCA,0.334
14,AAGAAGGA,-0.21
15,CACCTGTA,-0.173
16,AGACTAAG,-0.103
17,AATCCCTG,-0.18
18,AGCCGGAC,0.409
19,GGTGTGGA,-0.00568
20,ATGTCCCC,0.0493
21,CCTTATCG,0.241
22,ATCCGGAG,0.424
23,CTAACCGA,0.176
24,CAATCCGA,0.241
25,CCCCGGTA,0.334

row,Sequence,PBM E-score
1,ACGGATAT,0.43
2,CAGATCCC,0.0493
3,CCAACTGA,-0.324
4,CAACTGTA,-0.234
5,ATATCCTC,0.0211
6,GAGTGTCA,-0.145
7,TCGGATAA,0.374
8,AGCAATAT,-0.105
9,ACGGAATC,0.28
10,GACCGAAA,0.385
11,ACTGATAG,-0.267
12,AACTTTTG,-0.0532
13,CGATAAGA,0.291
14,CGGACATC,0.365
15,AGCCCGGG,0.36
16,AAATCCGC,0.387
17,CTCTACAA,-0.178
18,CCTCCGGC,0.399
19,ATGCGCTA,-0.0961
20,AGAGGGCA,-0.162
21,CTCGGAAC,0.31
22,GGGATCTA,0.134
23,CAGCGGAG,0.245
24,CGGAGGAA,0.375
25,GAATCGAA,-0.142

row,Sequence,PBM E-score
1,GCGGAGAC,0.348
2,AAGGCCGA,0.435
3,ATGTTAGA,-0.336
4,GGGCACAA,-0.0367
5,CCCGATAA,0.417
6,CCGATAGG,0.438
7,TCCCGGGA,0.392
8,TCTCCAAA,-0.138
9,CCCCGTGC,0.269
10,ATCGTCCG,0.379
11,CCACATCA,-0.064
12,ATCGCCCC,-0.0327
13,AACACAGA,-0.116
14,ACGATATC,0.0796
15,GGGTTTTA,0.288
16,GGCATAAA,0.102
17,CGACCAAC,-0.0313
18,AAACGGGA,0.217
19,CTCCTGGA,-0.254
20,AATATATC,0.26
21,CTCTCCGC,0.0772
22,GGGATGTA,0.124
23,CTGGTCAC,-0.325
24,ACCGGCGG,0.418
25,CCCGGTCA,0.262

row,Sequence,PBM E-score
1,CTGCCGGA,0.286
2,CGGTGATC,0.26
3,CACCGGTG,0.24
4,CTCTCGAA,-0.332
5,ACCCGGTA,0.376
6,CCTGAGCA,-0.151
7,CAGATACG,0.0074
8,CTCGCCGA,0.276
9,ACCCGGAC,0.372
10,CGCGAGGA,0.0251
11,CGGATAAA,0.381
12,ATTTTGGA,0.147
13,CGGAGAAC,0.36
14,ACTCGGAG,0.305
15,ACGGGGAC,0.159
16,GTGCTTTA,-0.0684
17,AGGGCATA,-0.102
18,CGCGTAAA,0.188
19,CCTGGAGC,-0.197
20,CTCGAAGA,-0.152
21,CCGGGTTC,0.296
22,TAGAGCAA,-0.296
23,TAAAGGCA,-0.0704
24,CTCGCAAC,-0.237
25,AATCCCCC,0.133

row,Sequence,PBM E-score
1,AGGAATTA,0.17
2,ATCAAGAG,-0.172
3,CCTATCAA,-0.119
4,TATCCGAA,0.364
5,AAAGCCCG,0.374
6,CCGAAATA,0.351
7,GCTCAGTA,-0.239
8,CCGAAACA,0.288
9,GGTCCGGA,0.44
10,ACGGGCCC,0.214
11,GCATTAGA,-0.112
12,CCCGTCCG,0.314
13,AAGTCTGA,-0.412
14,CCGGAGTA,0.435
15,ATCCCAAG,-0.0728
16,GGAACACA,-0.109
17,ATAAGAAG,0.0696
18,AATAGATG,-0.118
19,ATACTCCC,0.115
20,ATCGCCGC,0.286
21,ACCTCCGA,0.391
22,AACCGGAA,0.337
23,CTCACAGA,-0.242
24,CTCCCCGA,0.247
25,GCGACAGC,0.0479

row,Sequence,PBM E-score
1,TAGCCTAA,-0.158
2,CCAGTGCG,0.0478
3,CAAAGAGC,-0.176
4,AGATATCG,0.315
5,GCCCGAAA,0.342
6,CTAAATCC,0.386
7,ACCCATGC,-0.249
8,GGCAGGAC,0.0548
9,ACGATAGA,-0.099
10,CGCGTCAC,-0.174
11,ACAGCGCT,-0.0282
12,ACGCCGGC,0.405
13,GCGAGCGC,0.137
14,AAACCCCC,0.0478
15,AAGGGGGA,-0.179
16,CATCGGAC,0.401
17,CCAGGTTC,-0.153
18,AGTTTGGA,-0.274
19,CAAGATAA,-0.0149
20,CGGACAAA,0.405
21,ACCGGAGC,0.409
22,CTGTGTCC,-0.0361
23,CCCGATAG,0.414
24,ACGGCCGC,0.228
25,ATATATCA,0.0242

row,Sequence,PBM E-score
1,CTTCAAGA,-0.235
2,GCTATAGC,0.0502
3,CACCACAA,-0.117
4,CAATTCTG,-0.284
5,CCGGTGTC,0.301
6,CTCGGAAA,0.346
7,TACGGTAA,0.0382
8,AGTCCACG,0.0474
9,ACCGGTAA,0.406
10,AAGAAAGC,-0.113
11,GGGAAACA,0.112
12,AACTCCCA,-0.00143
13,AACGGATA,0.398
14,GAGGAGAC,-0.0943
15,ACGGAAAG,0.232
16,CCTCCTCG,-0.147
17,CGGCGGAG,0.387
18,CCACTGCG,-0.0793
19,CATCACAG,-0.258
20,GACCGATA,0.434
21,GACGGAGA,0.318
22,ATTTCGGA,0.415
23,ATACTGAG,-0.143
24,ACTTGAGA,-0.185
25,AGATACAC,-0.0669

row,Sequence,PBM E-score
1,TGTCGAAA,-0.229
2,ACAAGGCA,-0.133
3,CAGCTTCC,0.00993
4,GATATATA,0.198
5,CAGATAGG,-0.142
6,ACCGTCCG,0.381
7,CAGGACCG,-0.00407
8,ACCGATTA,0.335
9,AGCAATAC,-0.0164
10,ATGTGCCA,-0.302
11,CGTGAGAC,0.00208
12,CCGGACGC,0.366
13,CGTTCGGA,0.412
14,AGCGATAC,0.065
15,GTTCCGGA,0.383
16,CCCGGCTA,0.344
17,ATTTCTGG,-0.13
18,AAACGTCG,0.00491
19,GAGTGTGA,-0.176
20,ACAGCTAC,-0.11
21,ATGAAGAA,-0.136
22,AATTCCGT,0.414
23,CTAGAGAA,-0.207
24,GCGGCAAC,0.00981
25,AATATCGC,0.314

row,Sequence,PBM E-score
1,GGGGCGCA,-0.255
2,GGAGAGAC,0.101
3,ATCACCTG,-0.158
4,GAGTCGCC,-0.0011
5,CAGCCTAA,-0.354
6,GATCAGCC,-0.11
7,GTGCTGCA,0.0816
8,CCTCGGGC,0.31
9,CGGCCGAA,0.449
10,CTCCGAGA,0.376
11,GAGGGGAA,0.148
12,CGGATGGA,0.238
13,CAAATTGA,-0.173
14,GCCCAAGA,-0.22
15,ATGGCAGA,0.089
16,CTGGTAGA,-0.2
17,GTACTGAC,-0.119
18,CAGCTATG,-0.287
19,CTCACCGA,0.157
20,GGTCCGAA,0.434
21,GCGTTGTA,-0.0982
22,CCGCCGCC,0.193
23,ACCCCGGA,0.37
24,ATCCCGGG,0.376
25,GAAGCATC,-0.0716

row,Sequence,PBM E-score
1,GTGCGGAA,0.159
2,CCCACCGA,0.0319
3,ATGTCCGG,0.468
4,ACGAGCGG,0.161
5,GAGACGCC,0.0301
6,ATGACGAG,-0.168
7,GCACTGGA,-0.275
8,CGGCTGAC,0.192
9,CAACTCCG,0.398
10,CACCGAGA,0.259
11,ATTTTCGC,0.0139
12,GCCGGGCA,0.301
13,GCTTCACC,-0.12
14,GGGGCTCA,-0.167
15,GAGGCGGC,0.0321
16,ATATCTTC,0.152
17,ATCCGAAT,0.403
18,CCGGGACA,0.299
19,ACGGGGAT,0.383
20,ATTGTCCA,-0.128
21,CCGATCGA,0.325
22,ACGGGCCG,0.29
23,GGAAGCCA,-0.0815
